CXXC DNA block = qHTS Fluorescence Polarization Assay for Inhibitors of MLL CXXC domain - DNA interaction. Histone-lysine N-methyltransferase 2A (Homo sapiens), Q03164. 290,000 compounds, 0.037% hits. Potency, µM (series often up to 115 µM), for inactives: at the top dose activity change, negative = inhibition, actives largely listed as inhibitors. MLL-CXXC / FITC-HOXA9 DNA fluorescence polarization. AID 2662, 2010; active = well fitted inhibition curve with a large enough effect in the polarisation, with a control signal flat, not every such curve was filed as active; inconclusive = small, poorly fitted or top-dose-only effect, or effect the other way, or a change in a side signal; inactive = no such curve, though single readings can be large or run the other way; the % refers to the polarisation; note: potency is the fitted concentration of half-maximal effect
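Steps: dispense CXXC domain solution (7 uM) → pin compounds or unlabeled HOX-A9 DNA control → 5 min ambient → add FLSN-HOX-A9 solution (50 nM) → spin → 30 min ambient → fluorescence polarization. Tris pH 7.5/NaCl/DTT/BSA buffer.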
TRb SRC2 PPI = qHTS for Inhibitors of the Interaction of Thyroid Hormone Receptor and Steroid Receptor Coregulator 2 | Potency, µM (series often up to 106 µM), inactives show at the top dose activity change, negative = inhibition, hits mostly inhibitors | 280,000 compounds, 0.065% hits | TRbeta-SRC2 peptide binding, fluorescence polarization; receptor liganded with 1 µM T3 | Thyroid hormone receptor beta (Homo sapiens), P10828 | AID 1469, 2008;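 note: potency is the fitted concentration of half-maximal effect; plate controls were bound peptide for no effect and peptide without receptor for full effect; nearly all actives have a fitted effect of over 50% in size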
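Human TRb ligand-binding domain (0.6 uM) is mixed with 20 nM Texas Red SRC2 peptide and 1 uM T3; after compound addition and 5 hr at ambient temperature, polarization is measured and normalized to unbound and bound controls.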
Menin-MLL FL inh = qHTS Assay for Inhibitors Targeting the Menin-MLL Interaction in MLL Related Leukemias: Competition With Fluorescein Labeled MLL-derived Peptide. Fluorescence polarization, fluorescein-MLL peptide displacement from menin. FP activity change, % at 61.4 µM. 290,000 tested, under 10 active. AID 1766, 2009; active = well fitted curve in the direction sought with a large enough effect in the polarisation, not every such curve was filed as active; inconclusive = small, poorly fitted or top-dose-only effect, or effect the other way, or a change in a side signal; inactive = no such curve, though single readings can be large or run the other way; the % refers to the polarisation; note: % of control where 0% means no effect
Menin MLL FP TR = qHTS Assay for Inhibitors Targeting the Menin-MLL Interaction in MLL Related Leukemias: Competition With Texas Red Labeled MLL-derived Mutant Peptide; O00255; Menin + Texas Red MLL mutant peptide, fluorescence polarization; 270,000 compounds, 0.23% hits; Potency, µM (series often up to 61.6 µM), for the others: top-dose FP activity change, negative = inhibition, actives largely listed as inhibitors; active = well fitted inhibition curve with a large enough effect in the polarisation, with a control signal flat, not every such curve was filed as active; inconclusive = small, poorly fitted or top-dose-only effect, or effect the other way, or a change in a side signal; inactive = no such curve, though single readings can be large or run the other way; the % refers to the polarisation; note: potency is the fitted concentration of half-maximal effect; % of control where 0% means no effect
Target sequence (O00255 whole entry, looked up): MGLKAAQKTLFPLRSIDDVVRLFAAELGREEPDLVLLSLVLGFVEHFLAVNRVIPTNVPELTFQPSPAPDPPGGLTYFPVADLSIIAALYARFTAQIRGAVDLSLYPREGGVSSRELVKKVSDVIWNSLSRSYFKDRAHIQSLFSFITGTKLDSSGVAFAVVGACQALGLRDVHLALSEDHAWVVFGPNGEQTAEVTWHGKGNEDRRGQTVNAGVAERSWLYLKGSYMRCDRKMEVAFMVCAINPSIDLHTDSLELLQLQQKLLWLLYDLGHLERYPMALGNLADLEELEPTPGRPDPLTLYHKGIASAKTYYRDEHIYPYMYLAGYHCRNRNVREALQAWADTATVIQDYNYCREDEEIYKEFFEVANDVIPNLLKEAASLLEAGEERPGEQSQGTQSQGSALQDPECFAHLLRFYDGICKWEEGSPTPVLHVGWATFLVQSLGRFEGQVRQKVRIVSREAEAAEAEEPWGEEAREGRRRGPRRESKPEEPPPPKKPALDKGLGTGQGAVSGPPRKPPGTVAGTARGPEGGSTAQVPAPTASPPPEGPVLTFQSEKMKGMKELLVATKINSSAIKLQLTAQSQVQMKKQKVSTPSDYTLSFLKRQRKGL
TexasRed fluor = Total Fluorescence Counterscreen for Inhibitors of the Interaction of Thyroid Hormone Receptor and Steroid Receptor Coregulator 2; Potency, µM (doses to about 106 µM), for the others: top-dose fluorescence change, negative = quenching; 280,000 compounds, 0.29% hits; TRb/SRC2 Texas Red total fluorescence interference; active = well fitted curve in either direction with a large enough effect; inconclusive = small, poorly fitted or top-dose-only effect; note: potency is the fitted concentration of half-maximal effect; % is set by controls: 0 for no effect and ±100 for the full control effect
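Human TRβ ligand-binding domain (0.6 uM) and Texas Red SRC2 peptide (20 nM) in Tris buffer with 1 uM T3 and 5% DMSO were incubated with pinned compound for 5 hr at ambient temperature. Total fluorescence was computed as S + 2P (555/632 nm).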
MLL CXXC Fl = qHTS Fluorescence Polarization (FP) Assay for Inhibitors of MLL CXXC domain - DNA interaction: Fluorescein FP. shares compounds with CXXC DNA block. MLL CXXC-DNA binding, fluorescein FP. Potency, µM (titrated, usually from 345 µM), inactives show at the highest dose activity change, negative = inhibition, actives largely listed as inhibitors. 200 compounds, 70% hits; note: potency is the fitted concentration of half-maximal effect; nearly all actives have a fitted effect of over 80% in size
MLL CXXC FP-TR = qHTS Fluorescence Polarization (FP) Assay for Inhibitors of MLL CXXC domain - DNA interaction: Texas Red FP; shares compounds with CXXC DNA block; MLL CXXC-DNA binding, Texas Red fluorescence polarization; Potency, µM (top dose mostly 345 µM), for the others: at the top dose activity change, negative = inhibition, hits mostly inhibitors; 200 compounds, 40% hits; note: potency is the fitted concentration of half-maximal effect; % is set by controls: 0 for no effect and ±100 for the full control effect; nearly all actives have a fitted effect of over 75% in size
MLL CXXC HTRF = qHTS Fluorescence Polarization (FP) Assay for Inhibitors of MLL CXXC domain - DNA interaction: HTRF Assay; shares compounds with CXXC DNA block; MLL CXXC-DNA binding, HTRF, biochemical; Potency, µM (titrated, usually from 172 µM), for the others: top-dose activity change, negative = inhibition, usual class: inhibitors; 210 compounds, 30% hits; AID 624162, 2012; note: % is set by controls: 0 for no effect and ±100 for the full control effect; nearly all actives have a fitted effect of over 80% in size
* marks the source's active call; other numbers are inactive results; ? = inconclusive; nt = no result shown; [ ] = another dose, or the depositor's remark. This is a sample that favours compounds with a hit; in the whole collection about 0.36% have one here. Unless noted, calls come from the whole dose curve; as a rule, active = well fitted curve in the direction sought with a large enough effect; inconclusive = small, poorly fitted or top-dose-only effect, or another doubt; inactive = no such curve, though single readings can be large; an effect the other way counts as inactive or inconclusive.

SMILES | CXXC DNA block | TRb SRC2 PPI | Menin-MLL FL inh | Menin MLL FP TR | TexasRed fluor | MLL CXXC Fl | MLL CXXC FP-TR | MLL CXXC HTRF
Cc1cc(/C=C2\C(=O)NC(=O)N(c3ccccc3)C2=O)c(C)n1-c1ccc(C(=O)O)c(Cl)c1 | ? | nt | 15.1 | 22.9% | nt | 7.1% | 113µM* | -2.2%
FC(F)C(F)(F)OCC(Cn1cncn1)c1ccc(Cl)cc1Cl (stereo not given) | nt | -1.5%[201 µM] | nt | nt | -1.3%[201 µM] | nt | nt | nt
O=C1NC(=S)NC(=O)C12C(c1ccc(F)cc1)NC(=S)NC2c1ccc(F)cc1 (stereo not given) | ? | 1.3% | 1.0 | nt | -1.3% | ? | 30.7% | -9.9%
Cc1cc(/C=C2\C(=O)NC(=O)N(c3ccc(F)cc3)C2=O)c(C)n1-c1cccc(C(=O)O)c1 | -18.6% | -1.6% | 8.2 | 9.8% | -1.4% | nt | nt | nt
Cc1cc(/C=C2\C(=O)NC(=O)N(c3ccccc3F)C2=O)c(C)n1-c1cc(C(=O)O)cc(C(=O)O)c1 | 12.6µM* | nt | 7.9 | 26.0% | nt | 7.97µM* | 22.5µM* | 24.3µM*
O=C(O)Cn1cc(/C=C2\C(=O)NC(=O)N(Cc3ccco3)C2=O)c2ccccc21 | ? | 14.6% | ? | ? | -18.5% | 7.11µM* | 39.8% | 48.5µM*
COc1ccc(OCCOc2cccc(C=C3C(=O)NC(=O)NC3=O)c2)cc1 | ? | nt | -1.0 | 49.4% | nt | 44.8µM* | ? | 38.5µM*
CC1(C)[C@H](C=C(Cl)Cl)[C@H]1C(=O)O[C@H](C#N)c1ccc(F)c(Oc2ccccc2)c1 | nt | 3.8%[201 µM] | nt | nt | -1.5%[201 µM] | nt | nt | nt
CC(CO)NC(=O)C1C=C2c3cccc4[nH]cc(c34)CC2N(C)C1 (stereo not given) | 31.6µM* | 6.3% | ? | -15.0% | 3.1% | 142µM* | ? | 24.4%
CN(CCOc1ccc(C=C2C(=O)NC(=O)NC2=O)cc1)c1ccccn1 | -3.3% | -2.4% | -0.1 | 7.3% | 1.2% | nt | nt | nt
CCN1C(=O)NC(=O)/C(=C\c2cn(CC(=O)O)c3ccccc23)C1=O | ? | nt | 27.3 | 24.3% | nt | nt | nt | nt
CCC[CH2][Sn]([CH2]CCC)([CH2]CCC)[O][Sn]([CH2]CCC)([CH2]CCC)[CH2]CCC | nt | -2.6%[201 µM] | nt | nt | 2.5%[201 µM] | nt | nt | nt
CN(C)c1ccc(C=C2C(=O)NC(=O)NC2=O)cc1[N+](=O)[O-] | -7.7% | -10.6% | -0.5 | 13.9% | -0.6% | nt | nt | nt
COc1cc(C=C2C(=O)NC(=O)NC2=O)ccc1O | ? | 3.5% | ? | 23.5% | -1.4% | 56.5µM* | 159µM* | 122µM*
N#Cc1cc(I)c(O)c(I)c1 | nt | 9.0%[201 µM] | nt | nt | -5.0%[201 µM] | nt | nt | nt
CCOc1cc(C=C2C(=O)NC(=O)NC2=O)cc([N+](=O)[O-])c1O | 31.6µM* | -1.4% | -6.5 | ? | -0.4% | 20µM* | 89.5µM* | 19.3µM*
Cc1ccc(N2C(=O)NC(=O)/C(=C\c3cn(CC(=O)O)c4ccccc34)C2=O)cc1 | ? | nt | 16.4 | 56.7% | nt | 14.2µM* | 71.1µM* | -60.1%

Assay outcomes (PubChem)
